# Molecular target: Dual specificity mitogen-activated protein kinase kinase 1 (Homo sapiens) (UniProt Q02750);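 note: values reported are mean inhibition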
# Settings: at 1 µM
# Dual specificity mitogen-activated protein kinase kinase 1 (Homo sapiens), sequence (Q02750 whole entry): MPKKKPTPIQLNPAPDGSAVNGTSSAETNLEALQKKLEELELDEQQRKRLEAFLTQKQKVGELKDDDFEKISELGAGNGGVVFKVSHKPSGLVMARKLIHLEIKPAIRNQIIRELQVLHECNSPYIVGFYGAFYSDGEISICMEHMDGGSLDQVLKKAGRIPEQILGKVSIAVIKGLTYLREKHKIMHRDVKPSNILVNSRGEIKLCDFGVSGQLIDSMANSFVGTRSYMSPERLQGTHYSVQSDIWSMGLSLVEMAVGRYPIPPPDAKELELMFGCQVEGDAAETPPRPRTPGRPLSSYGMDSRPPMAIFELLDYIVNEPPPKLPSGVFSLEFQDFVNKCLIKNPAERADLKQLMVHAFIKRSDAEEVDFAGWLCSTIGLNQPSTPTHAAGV
row,SMILES,inhibition [%]
1,CN1CCC(n2cnc(-c3ccc(F)cc3)c2-c2ccnc(N)n2)CC1,3.41
2,NC(=O)c1sc(-n2cnc3ccc(C(F)(F)F)cc32)cc1OCc1ccccc1Br,5.45
3,CN(C)CCOc1ccc(-c2nc(-c3ccncc3)c(-c3ccc4c(c3)CC/C4=N\O)[nH]2)cc1,3.23
4,CCCN(CCS(C)(=O)=O)Cc1ccc(-c2ccc3ncnc(Nc4ccc(OCc5cccc(F)c5)c(Cl)c4)c3c2)o1,1.76
5,CCc1nn2ncccc2c1-c1ccnc(NC2CC2)n1,2.39
6,CCNC(=O)O[C@H]1CN[C@H](C#Cc2cc3ncnc(Nc4ccc(OCc5cccc(F)c5)c(Cl)c4)c3s2)C1,1.8
7,CNC(=O)c1cccc(C#Cc2cncnc2Nc2ccc(OCc3cccc(F)c3)c(Cl)c2)c1,1.05
8,CCN1CCC(CC(=O)Nc2n[nH]c3nnc(-c4cccc(F)c4F)cc23)CC1,2.45
9,c1cc(-c2cnn3nc(N4CCOCC4)ccc23)nc(NC2CC2)n1,9.33
10,CS(=O)(=O)CCNCc1coc(-c2ccc3ncnc(Nc4ccc(OCc5ccccc5)cc4)c3c2)c1,3.36
11,COc1ccc(-c2cc3c(N)ncnc3o2)cc1,1.35
12,N#Cc1c(NC(=O)CN2CCOCC2)sc2c1CCCC2,5.95
13,Clc1ccc(-c2nn3ncccc3c2-c2ccnc(Nc3ccccc3)n2)cc1,2.28
14,COc1cc(/C=N/Nc2ncnc3[nH]ncc23)ccc1O,3.75
15,CC(C)(CO)CNC(=O)c1ccc2c(c1)/C(=N/Nc1ccc(S(N)(=O)=O)cc1)C(=O)N2,43.1
16,Cc1ccc(O)cc1Nc1ccnc2cc(-c3ccccn3)ccc12,4.87
17,Fc1ccc(-c2nn3ccccc3c2-c2ccncc2)cc1,2.3

row,SMILES,inhibition [%]
1,c1ccc(-c2nc3n(c2-c2ccc4c(c2)OCO4)CCC3)nc1,1.68
2,N#Cc1c(NC(=O)c2ccc(F)cc2)sc2c1CCCC2,1.68
3,COc1cc(N2CCN(C(C)C)CC2)ccc1Nc1nc(Nc2ccc(F)cc2C(N)=O)c2cc[nH]c2n1,15.6
4,COc1cc2c(cc1Nc1nc(Nc3ccsc3C(N)=O)c3cc[nH]c3n1)N(C(=O)CN(C)C)CCC2(C)C,12.3
5,O=S(=O)(CCNCc1ccc(-c2ccc3ncnc(Nc4ccc(OCc5cccc(F)c5)c(Cl)c4)c3c2)o1)c1ccccc1,5.62
6,CCOc1ccc2c(-c3ccnc(Nc4cccc(C(F)(F)F)c4)n3)cnn2n1,0.44
7,Cc1ccc2c(-c3ccnc(Nc4ccccc4)n3)c(-c3ccc(F)cc3)nn2n1,10.8
8,CNC(=O)c1cc(-c2ccc(F)cc2)cc(-c2ccc(S(=O)(=O)N3CCCC3)cc2)c1N,4.52
9,CCn1cc(-c2ccnc3[nH]ccc23)c(-c2cccc(NC(=O)Nc3ccc(OCc4ccccc4)cc3)c2)n1,1.59
10,COc1cc(Nc2nccc(Nc3ccc4c(C)n[nH]c4c3)n2)cc(OC)c1OC,4.1
11,CCn1c(-c2nonc2N)nc2c(C#CC(C)(C)O)nc(OC[C@H](N)c3ccccc3)cc21,4.39
12,c1ccc(COc2ccc(Nc3ncnc4ccc(-c5ccco5)cc34)cc2)cc1,1.55
13,Nc1ncc(-c2cccc(S(N)(=O)=O)c2)c2scc(-c3ccc(F)c(Cl)c3)c12,6.87
14,CS(=O)(=O)CCNCc1ccc(-c2ccc3ncnc(Nc4ccc(OCc5ccccc5)c(C(F)(F)F)c4)c3c2)o1,3.81
15,CCN(CC)S(=O)(=O)c1ccc(OC)c(Nc2ncc(-c3ccccc3)o2)c1,0.32
16,NS(=O)(=O)c1ccc(N/N=C2\C(=O)Nc3ccc4ncccc4c32)cc1,61.1
17,COC(=O)Nc1nc2ccc(Oc3ccc(NC(=O)Nc4cccc(Cl)c4)cc3)cc2[nH]1,0.9

# Molecular target: Misshapen-like kinase 1 (Homo sapiens) (UniProt Q8N4C8);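 note: mean inhibition value reported, from GSK PKIS kinase profiling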
# Sequence (Q8N4C8 whole entry, looked up): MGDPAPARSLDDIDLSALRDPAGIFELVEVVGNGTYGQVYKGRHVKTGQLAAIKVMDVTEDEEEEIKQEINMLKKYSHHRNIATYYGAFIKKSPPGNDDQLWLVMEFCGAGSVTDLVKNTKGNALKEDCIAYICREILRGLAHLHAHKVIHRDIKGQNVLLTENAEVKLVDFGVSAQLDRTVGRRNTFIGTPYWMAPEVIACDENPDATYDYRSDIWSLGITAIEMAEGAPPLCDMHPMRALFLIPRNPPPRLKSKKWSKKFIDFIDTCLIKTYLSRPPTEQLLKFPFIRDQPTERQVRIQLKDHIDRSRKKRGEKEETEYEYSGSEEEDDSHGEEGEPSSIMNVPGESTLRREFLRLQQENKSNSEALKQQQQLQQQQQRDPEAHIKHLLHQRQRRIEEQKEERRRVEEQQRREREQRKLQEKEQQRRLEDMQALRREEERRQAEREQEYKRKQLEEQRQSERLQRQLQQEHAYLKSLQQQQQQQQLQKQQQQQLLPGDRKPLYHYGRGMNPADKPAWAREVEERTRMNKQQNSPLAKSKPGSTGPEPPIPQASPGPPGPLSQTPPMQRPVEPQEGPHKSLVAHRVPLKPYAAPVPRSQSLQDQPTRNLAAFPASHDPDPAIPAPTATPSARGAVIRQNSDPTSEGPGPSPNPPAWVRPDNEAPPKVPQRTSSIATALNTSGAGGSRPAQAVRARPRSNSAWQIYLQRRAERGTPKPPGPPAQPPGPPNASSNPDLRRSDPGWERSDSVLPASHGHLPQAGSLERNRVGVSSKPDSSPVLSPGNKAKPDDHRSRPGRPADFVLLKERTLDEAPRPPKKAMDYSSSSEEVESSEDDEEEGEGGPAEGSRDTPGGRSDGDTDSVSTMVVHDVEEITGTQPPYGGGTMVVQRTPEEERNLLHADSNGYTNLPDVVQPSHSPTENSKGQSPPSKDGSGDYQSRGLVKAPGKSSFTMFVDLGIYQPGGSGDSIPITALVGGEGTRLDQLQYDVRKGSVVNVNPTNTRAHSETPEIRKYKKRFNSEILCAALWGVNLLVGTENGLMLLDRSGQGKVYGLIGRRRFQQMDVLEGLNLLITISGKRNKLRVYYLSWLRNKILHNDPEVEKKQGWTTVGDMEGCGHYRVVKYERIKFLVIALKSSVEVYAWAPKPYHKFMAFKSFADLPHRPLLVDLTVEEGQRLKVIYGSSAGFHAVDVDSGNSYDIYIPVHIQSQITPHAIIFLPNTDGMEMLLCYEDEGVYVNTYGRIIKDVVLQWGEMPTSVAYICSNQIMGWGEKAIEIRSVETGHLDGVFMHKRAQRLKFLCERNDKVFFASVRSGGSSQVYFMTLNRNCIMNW
# Settings: at 0.1 µM
row,SMILES,inhibition [%]
1,CN1CCC(n2cnc(-c3ccc(F)cc3)c2-c2ccnc(N)n2)CC1,4.61
2,NC(=O)c1sc(-n2cnc3ccc(C(F)(F)F)cc32)cc1OCc1ccccc1Br,4.02
3,CN(C)CCOc1ccc(-c2nc(-c3ccncc3)c(-c3ccc4c(c3)CC/C4=N\O)[nH]2)cc1,8.74
4,CCCN(CCS(C)(=O)=O)Cc1ccc(-c2ccc3ncnc(Nc4ccc(OCc5cccc(F)c5)c(Cl)c4)c3c2)o1,2.96
5,CCc1nn2ncccc2c1-c1ccnc(NC2CC2)n1,3.11
6,CCNC(=O)O[C@H]1CN[C@H](C#Cc2cc3ncnc(Nc4ccc(OCc5cccc(F)c5)c(Cl)c4)c3s2)C1,4.31
7,CNC(=O)c1cccc(C#Cc2cncnc2Nc2ccc(OCc3cccc(F)c3)c(Cl)c2)c1,-0.5
8,CCN1CCC(CC(=O)Nc2n[nH]c3nnc(-c4cccc(F)c4F)cc23)CC1,3.67
9,c1cc(-c2cnn3nc(N4CCOCC4)ccc23)nc(NC2CC2)n1,4.94
10,CS(=O)(=O)CCNCc1coc(-c2ccc3ncnc(Nc4ccc(OCc5ccccc5)cc4)c3c2)c1,5.08
11,COc1ccc(-c2cc3c(N)ncnc3o2)cc1,1.42
12,N#Cc1c(NC(=O)CN2CCOCC2)sc2c1CCCC2,6.83
13,Clc1ccc(-c2nn3ncccc3c2-c2ccnc(Nc3ccccc3)n2)cc1,5.91
14,COc1cc(/C=N/Nc2ncnc3[nH]ncc23)ccc1O,6.75
15,CC(C)(CO)CNC(=O)c1ccc2c(c1)/C(=N/Nc1ccc(S(N)(=O)=O)cc1)C(=O)N2,1.9
16,Cc1ccc(O)cc1Nc1ccnc2cc(-c3ccccn3)ccc12,21.3
17,Fc1ccc(-c2nn3ccccc3c2-c2ccncc2)cc1,4.74

row,SMILES,inhibition [%]
1,c1ccc(-c2nc3n(c2-c2ccc4c(c2)OCO4)CCC3)nc1,3.49
2,N#Cc1c(NC(=O)c2ccc(F)cc2)sc2c1CCCC2,2.23
3,COc1cc(N2CCN(C(C)C)CC2)ccc1Nc1nc(Nc2ccc(F)cc2C(N)=O)c2cc[nH]c2n1,14.2
4,COc1cc2c(cc1Nc1nc(Nc3ccsc3C(N)=O)c3cc[nH]c3n1)N(C(=O)CN(C)C)CCC2(C)C,11.4
5,O=S(=O)(CCNCc1ccc(-c2ccc3ncnc(Nc4ccc(OCc5cccc(F)c5)c(Cl)c4)c3c2)o1)c1ccccc1,5.49
6,CCOc1ccc2c(-c3ccnc(Nc4cccc(C(F)(F)F)c4)n3)cnn2n1,3.9
7,Cc1ccc2c(-c3ccnc(Nc4ccccc4)n3)c(-c3ccc(F)cc3)nn2n1,9.04
8,CNC(=O)c1cc(-c2ccc(F)cc2)cc(-c2ccc(S(=O)(=O)N3CCCC3)cc2)c1N,4.69
9,CCn1cc(-c2ccnc3[nH]ccc23)c(-c2cccc(NC(=O)Nc3ccc(OCc4ccccc4)cc3)c2)n1,3
10,COc1cc(Nc2nccc(Nc3ccc4c(C)n[nH]c4c3)n2)cc(OC)c1OC,2.58
11,CCn1c(-c2nonc2N)nc2c(C#CC(C)(C)O)nc(OC[C@H](N)c3ccccc3)cc21,6.18
12,c1ccc(COc2ccc(Nc3ncnc4ccc(-c5ccco5)cc34)cc2)cc1,4.04
13,Nc1ncc(-c2cccc(S(N)(=O)=O)c2)c2scc(-c3ccc(F)c(Cl)c3)c12,70.9
14,CS(=O)(=O)CCNCc1ccc(-c2ccc3ncnc(Nc4ccc(OCc5ccccc5)c(C(F)(F)F)c4)c3c2)o1,5.41
15,CCN(CC)S(=O)(=O)c1ccc(OC)c(Nc2ncc(-c3ccccc3)o2)c1,4.58
16,NS(=O)(=O)c1ccc(N/N=C2\C(=O)Nc3ccc4ncccc4c32)cc1,34.1
17,COC(=O)Nc1nc2ccc(Oc3ccc(NC(=O)Nc4cccc(Cl)c4)cc3)cc2[nH]1,2.55
